Laboratory results reported in PubChem BioAssay (Tox21).
Active and inactive are the calls of the source. A call without a number means that no potency is given here. Unless noted, the call rests on the fitted dose curve; in most records, active means well fitted curve in the direction sought with a large enough effect in the repeat runs; inconclusive means weak or mixed curves; inactive means no such curve, though single readings can be large; an effect the other way counts as inactive or inconclusive.

Tests used:
[1] = qHTS assay to identify small molecule antagonists of the thyroid receptor (TR) signaling pathway (AID 743065); details: GH3.TRE-Luc, T3-stimulated luciferase inhibition, 23.5 h; series mostly up to 70.3 µM; further: nearly all actives have a fitted effect of over 55% in size; further: potency means the concentration at half of the fitted maximal effect
In short: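 GH3.TRE-Luc rat pituitary cells carrying two TR response elements driving luciferase were plated for 4 h, given compound plus 1 nM T3 (final), and incubated 23.5 h at 37 C. ONE-Glo luminescence measured reporter inhibition; CellTiter-Fluor fluorescence tracked cytotoxicity.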

[2] = system: thyroid hormone receptor (rat, GH3 cells); assay: qHTS assay to identify small molecule agonists of the thyroid receptor (TR) signaling pathway (AID 743066; calls by dose curve); details: GH3.TRE-Luc cells, TR agonist luciferase, 24 h; series mostly up to 83.9 µM
[3] = biological target: Estrogen receptor (Homo sapiens) (UniProt P03372); assay: qHTS assay to identify small molecule agonists of the estrogen receptor alpha (ER-alpha) signaling pathway (AID 743075; calls by dose curve;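 further: HEK293 GripTite cells with ER-alpha and UAS-driven beta-lactamase reporter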; further: potency means the concentration at half of the fitted maximal effect); details: HEK293 ER-alpha-UAS-bla, beta-lactamase FRET ratio, 18 h; series mostly up to 70.1 µM
[4] = qHTS assay to identify small molecule antagonists of the estrogen receptor alpha (ER-alpha) signaling pathway using the BG1 cell line (AID 743080; calls by dose curve;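 further: BG1 cells stimulated with 17beta-estradiol alongside compound; nearly all actives have a fitted effect of over 25% in size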; further: potency means the concentration at half of the fitted maximal effect); details: BG1Luc4E2 ERE-luciferase antagonist mode, luminescence; series mostly up to 70.3 µM
In short: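 Luminescence from a 4×ERE-luciferase reporter in BG1-Luc-4E2 cells served as read-out. Cells, pre-cultured 5 days in stripped-serum phenol-red-free medium, were exposed to compound with 17beta-estradiol co-stimulation for 21.5 h at 37 C.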

Aromatase (Homo sapiens) = Aromatase (Homo sapiens) (UniProt P11511); assay: qHTS assay to identify aromatase inhibitors (AID 743083); details: MCF-7 aro ERE, testosterone-driven ERE luciferase, 24 h; series mostly up to 70.3 µM; further: nearly all actives have a fitted effect of over 55% in size
[5] = biological target: Estrogen receptor (Homo sapiens) (UniProt P03372); assay: qHTS assay to identify small molecule agonists of the estrogen receptor alpha (ER-alpha) signaling pathway using the BG1 cell line (AID 743079); details: BG1Luc4E2 cells, ERE-luciferase agonist, 22 h; activation: at 70.3 µM (top of the series); further: nearly all actives have a fitted effect of over 20% in size; further: potency means the concentration at half of the fitted maximal effect
[6] = qHTS assay to identify small molecule antagonists of the estrogen receptor alpha (ER-alpha) signaling pathway using the BG1 cell line - cell viability counter screen (AID 743081); details: BG1Luc4E2 viability, CellTiter-Fluor, 22 h; series mostly up to 70.3 µM;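 further: compound given together with 17beta-estradiol as the ER stimulus; nearly all actives have a fitted effect of over 45% in size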; further: potency means the concentration at half of the fitted maximal effect
[7] = biological target: Estrogen receptor (Homo sapiens) (UniProt P03372); assay: qHTS assay to identify small molecule antagonists of the estrogen receptor alpha (ER-alpha) signaling pathway (AID 743069; active means well fitted curve in the direction sought with a large enough effect in the signal ratio in the repeat runs, not every such curve was filed as active; inconclusive means weak or mixed curves, or effect the other way; inactive means no such curve, though single readings can be large or run the other way; the % refers to the signal ratio; further: potency means the concentration at half of the fitted maximal effect); details: HEK293 ER-alpha-UAS-bla, beta-lactamase ratio, antagonist mode; series mostly up to 69.4 µM
In short: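 Estradiol-stimulated ER-alpha-UAS-bla HEK293 cells, 18 hr compound exposure at 37C. LiveBLAzer B/G substrate, 2 hr RT, fluorescence read.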

[8] = qHTS assay to identify small molecule antagonists of the estrogen receptor alpha (ER-alpha) signaling pathway - cell viability counter screen (AID 743074; calls by dose curve;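 further: HEK293 cells carrying ER-alpha-UAS-bla reporter stimulated with 17beta-estradiol; nearly all actives have a fitted effect of over 45% in size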); details: ERalpha-bla HEK293 viability, CellTiter-Glo luminescence, 18 h; series mostly up to 69.4 µM

Sequence of Aromatase (Homo sapiens) (P11511 whole entry, looked up): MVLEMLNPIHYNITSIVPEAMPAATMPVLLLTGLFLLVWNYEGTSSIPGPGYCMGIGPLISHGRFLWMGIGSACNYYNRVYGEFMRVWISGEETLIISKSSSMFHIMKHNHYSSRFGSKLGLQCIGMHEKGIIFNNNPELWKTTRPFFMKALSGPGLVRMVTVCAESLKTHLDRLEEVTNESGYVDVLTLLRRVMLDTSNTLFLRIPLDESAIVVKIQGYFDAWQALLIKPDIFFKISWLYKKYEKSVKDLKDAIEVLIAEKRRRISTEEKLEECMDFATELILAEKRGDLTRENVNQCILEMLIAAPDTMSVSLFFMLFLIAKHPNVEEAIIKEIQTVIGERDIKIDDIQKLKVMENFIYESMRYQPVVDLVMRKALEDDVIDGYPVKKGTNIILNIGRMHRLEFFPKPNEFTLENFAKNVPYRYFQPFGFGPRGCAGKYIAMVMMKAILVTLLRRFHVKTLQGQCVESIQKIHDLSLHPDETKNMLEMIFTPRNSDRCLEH
Sequence of Estrogen receptor (Homo sapiens) (P03372 whole entry, looked up): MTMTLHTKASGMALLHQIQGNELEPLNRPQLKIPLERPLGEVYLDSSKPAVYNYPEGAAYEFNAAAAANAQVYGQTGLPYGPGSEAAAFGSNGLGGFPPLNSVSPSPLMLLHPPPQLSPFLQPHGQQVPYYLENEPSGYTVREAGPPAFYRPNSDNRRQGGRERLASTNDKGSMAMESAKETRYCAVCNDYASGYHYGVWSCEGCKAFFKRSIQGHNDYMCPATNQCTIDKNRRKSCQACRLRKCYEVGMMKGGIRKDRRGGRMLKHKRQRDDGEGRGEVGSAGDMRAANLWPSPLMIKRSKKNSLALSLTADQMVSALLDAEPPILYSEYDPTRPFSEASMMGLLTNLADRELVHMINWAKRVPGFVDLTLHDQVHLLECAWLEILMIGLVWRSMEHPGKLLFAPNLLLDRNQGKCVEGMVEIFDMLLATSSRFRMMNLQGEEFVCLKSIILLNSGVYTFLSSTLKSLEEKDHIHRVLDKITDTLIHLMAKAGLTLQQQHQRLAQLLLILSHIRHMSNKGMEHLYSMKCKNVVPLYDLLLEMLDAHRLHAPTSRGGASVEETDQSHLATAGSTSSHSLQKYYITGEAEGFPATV

Row | Compound | Potency [1] | Potency [2] | Potency [3] | Potency [4] | Potency (Aromatase (Homo sapiens)) | activation [5] | Potency [6] | Potency [7] | Potency [8] | Potency [5]
1 | O=C(O)CN(CC(=O)O)CC1=CC2C(=CC1=O)Oc1cc(O)c(CN(CC(=O)O)CC(=O)O)cc1C21OC(=O)c2ccccc21 (stereo unspecified) | inactive | inactive | inactive | inactive | inactive | – | – | – | – | –
2 | CCCCCCC(=O)O[C@H]1CC[C@H]2[C@@H]3CCc4cc(O)ccc4[C@H]3CC[C@]12C | 21.1 µM (active) | – | 0.0007 µM [inconclusive] (active) | – | inactive | 66.1% (active) | inactive | – | – | –
3 | O=C(OC1C[C@@H]2CC3C[C@H](C1)N2CC3=O)c1c[nH]c2ccccc12 (stereo partly specified) | 29.8 µM (active) | – | inactive | – | inactive | – | – | inactive | inactive | inactive
4 | N#CC(c1ccc(Cl)cc1)c1c(Cl)cc(-n2ncc(=O)[nH]c2=O)cc1Cl (stereo unspecified) | 3.76 µM (active) | – | inactive | – | inactive | – | inactive | – | – | inactive
5 | N=C(N)c1ccc(OCCCOc2ccc(C(=N)N)cc2Br)c(Br)c1 | – | inactive | – | – | – | – | – | – | – | –
6 | CCCCC(C)(O)C/C=C/[C@H]1[C@H](O)CC(=O)[C@@H]1CCCCCCC(=O)OC (stereo partly specified) | inactive | inactive | – | – | inactive | – | inactive | – | inactive | –
7 | CC(CCc1ccc(O)cc1)NCC(O)c1ccc(O)cc1 (stereo unspecified) | inactive | inactive | – | – | inactive | – | inactive | – | inactive | –
8 | CCC(=O)O[C@H]1CC[C@H]2[C@@H]3CCc4cc(O)ccc4[C@H]3CC[C@]12C | 26.6 µM (active) | – | 0.0013 µM [inconclusive] (active) | inactive | inactive | 52.2% (active) | inactive | – | inactive | –
9 | COc1ccc(CNCC(O)COc2ccc3[nH]c(=O)ccc3c2)cc1OC (stereo unspecified) | inactive | inactive | – | – | inactive | – | inactive | – | inactive | –
10 | CC1(C)S[C@@H]2[C@H](NC(=O)C3(N)CCCCC3)C(=O)N2[C@H]1C(=O)O | inactive | inactive | – | – | inactive | – | inactive | – | inactive | –
11 | CC(CC(c1ccccc1)c1ccccc1)NC(C)(C)C (stereo unspecified) | 21.1 µM (active) | inactive | inactive | inactive | inactive | – | – | – | – | inactive
12 | O=P(O)(O)C(Sc1ccc(Cl)cc1)P(=O)(O)O | inactive | inactive | – | – | inactive | – | – | – | inactive | –
13 | O=C(O)c1nc(=O)[nH]c(=O)[nH]1 | inactive | inactive | – | – | inactive | – | inactive | – | inactive | –
14 | O=C(O)c1c(Cl)c(Cl)c(Cl)c(Cl)c1-c1c2cc(I)c(=O)c(I)c-2oc2c(I)c(O)c(I)cc12 | 23.7 µM (active) | inactive | inactive | inactive | inactive | – | 23.7 µM (active) | – | – | –
15 | Nc1nc(=O)n([C@@H]2CS[C@H](CO)O2)cc1F | inactive | inactive | – | – | – | – | inactive | – | inactive | –
16 | CCCCCCCCCCCCCCCCSCC(COC)COP(=O)([O-])OCC[N+](C)(C)C (stereo unspecified) | 18.8 µM (active) | – | inactive | inactive | – | – | inactive | 21.3 µM [inhibitor] (active) | inactive | inactive
17 | CC(C)N=c1cc2n(-c3ccc(Cl)cc3)c3ccccc3nc-2cc1Nc1ccc(Cl)cc1 | 6.39 µM (active) | – | inactive | – | inactive | – | 11.4 µM (active) | inactive | inactive | inactive

Row | Compound | Potency [1] | Potency [2] | Potency [3] | Potency [4] | Potency (Aromatase (Homo sapiens)) | activation [5] | Potency [6] | Potency [7] | Potency [8] | Potency [5]
18 | CO[C@@H]1[C@@H](O[C@@H]2O[C@H](C)[C@@H](O[C@H]3C[C@@](C)(O)[C@@H](O)[C@H](C)O3)[C@H](N(C)C)[C@H]2O)[C@@H](CC=O)C[C@@H](C)[C@@H](O[C@@H]2CC[C@H](N(C)C)[C@@H](C)O2)/C=C/C=C/C[C@@H](C)OC(=O)C[C@H]1O | – | – | inactive | inactive | inactive | – | inactive | inactive | inactive | inactive
19 | CCC[C@@H]1C[C@@H](C(=O)N[C@@H]([C@H]2O[C@H](SC)[C@H](O)[C@@H](O)[C@H]2O)[C@H](C)Cl)N(C)C1 | – | inactive | inactive | inactive | inactive | – | inactive | inactive | inactive | inactive
20 | C[C@]12CCC(=O)C[C@@H]1CC[C@@H]1[C@@H]2CC[C@]2(C)C=CC[C@@H]12 | – | inactive | 8.49 µM [inconclusive] (active) | inactive | inactive | – | inactive | – | inactive | 11.9 µM (active)
21 | O=C(CCCN1CCC(C(=O)c2ccc(F)cc2)CC1)c1ccc(F)cc1 | – | inactive | inactive | inactive | inactive | – | inactive | inactive | inactive | inactive
22 | CNC(C)CCC=C(C)C (stereo unspecified) | – | inactive | – | – | inactive | – | inactive | – | – | –
23 | CN1C(=O)CN2CCc3ccccc3C2c2cc(Cl)ccc21 (stereo unspecified) | – | – | inactive | 21.1 µM (active) | inactive | – | inactive | inactive | inactive | inactive
24 | Nc1c(Br)cc(Br)cc1CNC1CCC(O)CC1 (stereo unspecified) | – | – | inactive | inactive | inactive | – | inactive | inactive | inactive | inactive
25 | NC[C@@H]1O[C@H](O[C@H]2[C@@H](O)[C@H](O[C@@H]3[C@@H](O)[C@H](N)C[C@H](N)[C@H]3O[C@H]3O[C@H](CN)[C@@H](O)[C@H](O)[C@H]3N)O[C@@H]2CO)[C@H](N)[C@@H](O)[C@@H]1O | – | – | inactive | inactive | inactive | – | inactive | inactive | inactive | inactive
26 | COc1ccc(CCNC[C@H](O)c2ccc(O)cc2)cc1OC | – | – | inactive | inactive | inactive | – | inactive | inactive | inactive | inactive
27 | CN[C@@H]1CCc2[nH]c3ccc(C(N)=O)cc3c2C1 | – | inactive | – | – | inactive | – | inactive | – | inactive | –
28 | C#C[C@]1(O)CC[C@H]2[C@@H]3CCC4=CCCC[C@@H]4[C@H]3C(=C)C[C@@]21CC | – | – | 2.39 µM [inconclusive] (active) | inactive | inactive | – | inactive | inactive | inactive | 1.88 µM (active)
29 | CN(C)CCOc1ccccc1Cc1ccccc1 (tested in a mixture with another compound) | – | inactive | – | – | inactive | – | inactive | – | inactive | –
30 | CC1(C)S[C@@H]2[C@H](NC(=O)C(C(=O)O)c3ccsc3)C(=O)N2[C@H]1C(=O)O (stereo partly specified) | – | – | inactive | inactive | inactive | – | inactive | inactive | inactive | inactive
31 | COc1cc2[nH]c(C)c(CCN3CCN(c4ccccc4)CC3)c2cc1OC | – | inactive | inactive | inactive | inactive | – | inactive | inactive | inactive | inactive
32 | CC(CN(C)C)CN1c2ccccc2S(=O)(=O)c2ccccc21 (stereo unspecified) | – | inactive | inactive | inactive | inactive | – | – | inactive | inactive | inactive
33 | O=C1/C(=C\c2cccs2)CCC/C1=C\c1cccs1 | – | inactive | – | – | inactive | – | inactive | – | inactive | 26.6 µM (active)
